# KLF5 inh – inhibitors of KLF5 expression; actives 0.23% (n = 290,000); DLD-1 KLF5 promoter-luciferase reporter, luminescence; inhibition, % at 5 µM;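 active = inhibition above a per-plate limit of that plate's mean compound inhibition plus 3 SD, cut at about 60% in these data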;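 also: 0% = DMSO wells and 100% = LY294002 at 200 µM; higher means less KLF5 promoter-driven luciferase light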
# BaF3 parental – parental Ba/F3 viability inhibition as JAK2V617F counter-screen; inhibition, % at 5.6 µM; CellTiter-Glo ATP luminescence; actives 1.1% (n = 220,000); AID 1486;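 active = inhibition above a per-campaign cutoff, the mean inhibition of all tested compounds plus 3 SD, cut at about 27% in these data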;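 also: 0% = DMSO wells and 100% = JAK Inhibitor I control wells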
# Ba/F3 V617F tox – loss of viability in JAK2V617F-driven Ba/F3 cells | Ba/F3 EpoR-JAK2V617F viability, ATP luminescence | inhibition, % at 5.6 µM | actives 1.1% (n = 220,000) | AID 1446;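 active = inhibition above the campaign mean plus 3 SD over all tested compounds, cut at about 24% in these data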;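 also: cytokine-independent growth of Ba/F3 cells driven by EpoR plus mutant JAK2; 0% = DMSO-treated cells and 100% = JAK inhibitor I control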
# APP 5UTR inh – APP translation inhibition; SH-SY5Y APP 5'UTR-luciferase reporter, luminescence; actives 0.82% (n = 190,000); inhibition, % at 2 µM;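 active = inhibition above a set limit, derived from the sample mean plus 3 SD, cut at about 45% in these data; inconclusive = one replicate passes the limit while the other fails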
# aSyn UTR inh – MLPCN primary screen, SNCA 5' untranslated region; alpha-synuclein 5'UTR reporter, inhibitor activity; inhibition, % (tested at 7.5 µM); actives 0.82% (n = 300,000); in the data active = inhibition above about 60%; inconclusive = no clear call, values can overlap the other calls;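 also: H4 neuroglioblastoma cells stably carrying SNCA 5'UTR luciferase fusion; 0% = DMSO wells and 100% = positive control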
# IEC-6 tox – kills IEC-6 intestinal cells in KLF5 counter-screen | actives 0.78% (n = 290,000) | IEC-6 cytotoxicity, luminescence viability | inhibition, % at 5 µM;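 also: 0% = plate median of test compound wells and 100% = cytotoxic reference compound wells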
# IEC-6 tox confirm – IEC-6 cytotoxicity, confirmation assay. shares compounds with IEC-6 tox. IEC-6 rat intestinal epithelial viability, luminescence. inhibition, % at 5 µM. actives 63% (n = 1,900);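 also: 0% = vehicle and 100% = reference cytotoxic drug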
# The depositor's hits bear a star; ? = inconclusive; nt = not tested or not shown. Compounds with a hit are over-represented: about 2.2% of the library has one in this group of screens. Rule as the data show it, unless noted: active = inhibition above about 22%; inactive = the rest.
SMILES,KLF5 inh,BaF3 parental,Ba/F3 V617F tox,APP 5UTR inh,aSyn UTR inh,IEC-6 tox,IEC-6 tox confirm
CSc1nccc(-c2nn(-c3ccc(C)cc3)ccc2=O)n1,10,76*,75*,21,37,51*,39*
Fc1ccc(NC(=S)N2CCOCC2)cc1Cl,6,100*,97*,-14,23,58*,8
C=CCn1c(O)c(N=NC(=S)Nc2ccccc2F)c2cc(S(=O)(=O)N3CCOCC3)ccc21,44,18,11,24,78*,30*,17
N#Cc1c(NC(=O)/C=C/C(=O)O)sc2c1CCN(Cc1ccccc1)C2,-18,nt,nt,nt,11,-20,nt
CC(C)c1nnc(NC(=O)c2nc(S(=O)(=O)Cc3ccccc3)ncc2Cl)s1,18,nt,nt,nt,-81,42*,-1
COc1cc(Cl)c(C)cc1NC(=O)c1ccccc1NC(=O)CN1CCOCC1,-10,nt,nt,nt,13,4,nt
CSCCC(NC(=O)c1ccccc1)C(=O)NNC(=O)c1csc(N2CCOCC2)n1 (stereo not drawn),-43,nt,nt,nt,4,5,nt
CC(C)=C1SC(N2CCCCC2)=NC1=O,-25,7,4,-12,-9,-4,nt
COc1cc2c(cc1OC)C(COc1ccc(F)cc1)N(C(C)=O)CC2 (stereo not drawn),-40,nt,nt,nt,22,-4,nt
O=Cc1ccc2cccnc2n1,20,5,3,1,-19,6,nt
Cc1nn(-c2ccccc2)nc1C(=O)NNC(=O)c1ccc(C(F)(F)F)cc1,-20,3,0,nt,-7,-5,nt
CCN(CC(=O)Nc1ccccc1C(F)(F)F)C(=O)CCc1c(C)[nH]c(=O)c(C#N)c1C,7,nt,nt,nt,9,-5,nt
CC(C)C(NC(=O)c1ccccc1F)C(=O)OCC(=O)c1ccc(F)cc1 (stereo not drawn),-30,5,-2,-5,-3,-7,nt
O=C(NC1CCCCCC1)c1ccco1,-15,nt,nt,nt,-29,-3,nt
N#CC1=C(N)Oc2cc(N)ccc2C1c1ccsc1 (stereo not drawn),-27,7,-2,4,-12,-2,nt
CCCCCCCN(C(=O)CCl)c1cccc(C)c1,13,10,7,-5,-31,6,nt
COCCOC(=O)c1[nH]c2c(c1C)C(=O)CC(c1ccccc1)C2 (stereo not drawn),45,75*,74*,92*,78*,84*,56*
COc1ccnc2c1c(=O)n(Cc1ccccc1Cl)c(=O)n2C,-18,nt,nt,nt,-1,-4,nt
Cc1cccc(Nc2nc(-c3ccncc3)cs2)c1,-42,21,-3,-50,-61,65*,75*
COc1ccc(NS(=O)(=O)c2ccc(C)c(C(=O)N(C)Cc3ccc(C)cc3)c2)cc1,nt,nt,nt,nt,5,nt,nt
CCN(C(=O)Cn1cc(C(F)(F)F)ccc1=O)c1c(N)n(Cc2ccccc2)c(=O)[nH]c1=O,-9,2,-3,12,10,-7,nt
COc1cc(C(=O)NCC(=O)N2CCN(S(=O)(=O)c3cc(C)ccc3C)CC2)cc(OC)c1OC,14,nt,nt,nt,-75,30*,17
CCOC(=O)c1sc(NC(=O)CCc2ccccc2)nc1C,46,nt,nt,nt,-146,54*,22*
CCOC(=O)C1=C(C)NC(SC)=C(C#N)C1CC(C)C (stereo not drawn),52,81*,85*,nt,13,70*,56*
Cc1cc(NC(=O)CSc2nnc3c(C)cc4c(C)ccc(C)c4n23)no1,52,10,2,14,-15,55*,22
SMILES,KLF5 inh,BaF3 parental,Ba/F3 V617F tox,APP 5UTR inh,aSyn UTR inh,IEC-6 tox,IEC-6 tox confirm
Cc1cnc(NC(=O)CCc2ccccc2)s1,-38,nt,nt,nt,-383,31*,13
Cc1ccc(Nc2nc(-c3sc(C)nc3C)cs2)cc1,37,nt,nt,nt,6,75*,52*
Cc1cc(NCc2ccccn2)n2ncc(-c3ccc(Cl)cc3)c2n1,-14,0,-2,nt,-97,29*,30*
Cc1noc(C)c1S(=O)(=O)N(CC(=O)NC(C)c1ccccc1)c1ccc(C(C)C)cc1 (stereo not drawn),-14,nt,nt,nt,-3,0,nt
c1ccc2c(-c3csc(-c4ccncc4)n3)c[nH]c2c1,-109,16,-2,-31,-141,82*,93*
N#C/C(=C(/O)c1ccc(Br)s1)c1nc2ccccc2[nH]1,8,nt,nt,nt,-53,34*,46*
COc1ccc(C(=O)Nc2cccc3c2CCCC3)cc1,-9,nt,nt,nt,-132,24*,22
Cc1ccccc1Nc1nc(N)c2ccccc2n1,-7,16,17,-144,-9,20,nt
O=C(Oc1c(CN2CCOCC2)cc(Cl)c2cccnc12)c1ccccc1Br,6,1,-3,nt,48,24*,21
O=C(O)C1CCCCC1C(=O)Nc1ccccc1C(=O)N1CCN(c2ccc(F)cc2)CC1 (stereo not drawn),8,3,-1,2,15,-1,nt
CC(=O)Nc1ccc(N/C(=N\S(=O)(=O)c2ccccc2)c2ccccc2)cc1,-37,nt,nt,nt,3,0,nt
Clc1ccc(C2Nc3cccc4cccc(c34)N2)cc1Cl,19,nt,nt,nt,11,-2,nt
COCCNc1c2c(nc3c(-c4ccccc4)c(C)nn13)CCCC2,-11,8,1,11,37,-2,nt
Cc1cccc(Nc2nc(NCc3ccco3)nc(N3CCOCC3)n2)c1,-47,8,-2,22,2,31*,12
CCO[C@@H]1OC(C(=O)NCc2nc3ccccc3[nH]2)=C[C@H](C2CC2)[C@H]1CCCO,38,34*,2,2,-119,42*,6
COc1ccccc1NC(=O)c1ccc(NS(=O)(=O)c2ccc(F)c(Cl)c2)cc1,2,5,2,-10,9,3,nt
CCO/N=C/c1ccc(OC)c(Oc2nc(OC)cc(OC)n2)c1,-20,3,-4,-36,10,-6,nt
COc1cccc(-n2c(-c3ccc4[nH]c(C)c(C)c4c3)n[nH]c2=S)c1,-25,6,4,-2,4,48*,46*
S=c1nc(NCCc2ccccc2Cl)c2ccccc2[nH]1,-155,nt,nt,nt,-114,24*,14
NC(N)=N/N=C/c1ccc(Br)cc1,10,34*,10,28,-8,26*,56*
O=[N+]([O-])c1c(Nc2ccccc2O)cc(Cl)c2nonc12,15,nt,nt,nt,12,96*,43*
O=C(NN(c1ccccc1)c1ccccc1)c1ccc([N+](=O)[O-])o1,-7,5,4,-18,-83,27*,15
C#CC(=O)N(c1ccc(OC)c(OC)c1)C(C(=O)NC1CCCC1)c1cccs1 (stereo not drawn),-2,52*,99*,17,36,100*,79*
CCOC(=O)C1CCN(Cc2ccccc2C(F)(F)F)CC1,22,-2,-3,-54,31,-3,nt
Cc1ccc(OCCn2cc(C(=S)N3CCCC3)c3ccccc32)cc1C,24,3,3,-1,-38,70*,44*
COc1cc2ncnc(Nc3ccc4c(c3)OCO4)c2cc1OC,-34,nt,nt,nt,-14,27*,58*

# Source: PubChem BioAssay
